The text below walks through data of PubChem BioAssay (NCATS).

Inconclusive results are not listed. A number with no mark means an inactive call. Active and inactive are the calls of the source. Calls follow the shape of the dose curve; as a rule, active = well fitted curve in the direction sought with a large enough effect; inconclusive = small, poorly fitted or top-dose-only effect, or another doubt; inactive = no such curve, though single readings can be large; an effect the other way counts as inactive or inconclusive.

For one assay, the system named is C33A. As to the kind of experiment: Primary qHTS to identify gynecologic anti-cancer compounds using libraries of approved drugs and bioactive compounds (AID 1345084). Also: nearly all actives have a fitted effect of over 55% in size. To be noted: Gynecologic cancer cell panel viability, ATPlite luminescence, 48 h; series mostly up to 57.5 µM. The method, boiled down:
(§1)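 Measured: luminescence after ATPlite addition (15 min, RT). Exposure: 48 h, 37 C, 5% CO2.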
A general note: qHTS replaces the single test concentration by a dilution series.

In another assay the test system is CAOV3. Described as above. The following applies: Gynecologic cancer cell panel viability, ATPlite luminescence, 48 h; series mostly up to 57.5 µM. The method, boiled down: as §1
A further assay deals with CASKI. The assay is described as above. The following applies: Gynecologic cancer cell panel viability, ATPlite luminescence, 48 h; series mostly up to 57.5 µM. The method, boiled down: as §1
(In ATP-based viability assays light output follows the ATP content of the culture.)

The test system of the next assay is Es-2. The description is as above. The following applies: Gynecologic cancer cell panel viability, ATPlite luminescence, 48 h; series mostly up to 57.5 µM. In outline:
as §1

The next assay concerns HeLa. The description is as above. The following applies: Gynecologic cancer cell panel viability, ATPlite luminescence, 48 h; series mostly up to 57.5 µM. The method, boiled down:
as §1

Another assay relates to Hek293T. The description is as above. The following applies: Gynecologic cancer cell panel viability, ATPlite luminescence, 48 h, control line for the selectivity index; series mostly up to 57.5 µM. In outline: as §1
The next assay relates to JEG-3. The assay is described as above. The following applies: Gynecologic cancer cell panel viability, ATPlite luminescence, 48 h; series mostly up to 57.5 µM. The method, boiled down:
as §1

A further assay concerns OV90. The assay is described as above. The following applies: Gynecologic cancer cell panel viability, ATPlite luminescence, 48 h; series mostly up to 57.5 µM. The method, boiled down:
as §1

The next assay deals with Tov-21-G. The description is as above. To be noted: Gynecologic cancer cell panel viability, ATPlite luminescence, 48 h; series mostly up to 57.5 µM. In outline: as §1
The subject of another assay is Tov112D. The description is as above. The following applies: Gynecologic cancer cell panel viability, ATPlite luminescence, 48 h; series mostly up to 57.5 µM. The method, boiled down:
as §1

Another assay relates to PA-1. The assay is described as above. To be noted: Gynecologic cancer cell panel viability, ATPlite luminescence, 48 h; series mostly up to 57.5 µM. The method, boiled down: as §1
A further assay has as its system SKOV3. The assay is described as above. To be noted: Gynecologic cancer cell panel viability, ATPlite luminescence, 48 h; series mostly up to 57.5 µM. The method, boiled down: as §1
Assay [1] in a line: qHTS assay to identify inhibitors of the type 1 interferon - major histocompatibility complex class I in skeletal muscle: Counter screen cell viability and HiBit confirmation (AID 1347412). As to all read-outs here: nearly all actives have a fitted effect of over 60% in size. To be noted: iHSKM muscle cells + IFN-b, HiBiT or CellTiter-Glo, 24 h; for activity change, negative = inhibition: at 45.9 µM (top of the series). In outline:
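Luminescence read-out: Nano-Glo HiBiT lytic signal from C-terminally HiBiT-tagged HLA-B in CRISPR-edited human myoblasts, plus CellTiter Glo ATP as viability counter screen. IFN-beta 4.0 ng/ml; 24 hrs treatment at 37 C, 5% CO2.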
% is scaled to controls: 0 for no effect and ±100 for the full control effect; potency is read from the fitted curve at half-maximal effect.

For `CN(CCc1ccc(Nc2ncc(-c3cccnc3)s2)cc1)Cc1ccccc1`, the Potency entry in the assay on C33A, in the assay with CAOV3, in the assay with CASKI, in the assay with Es-2, in the assay with HeLa and with Hek293T was “inactive” in each case. In addition, the Potency result in the assay with JEG-3, in the assay on OV90, in the assay on Tov-21-G and with Tov112D was “inactive” in each case.

In the case of `Cc1ccc(S(=O)(=O)n2ccc(-c3c(-c4ccc(Cl)cc4)noc3C)n2)cc1`, in the assay on C33A, the Potency is 8.91 µM (active). Besides, the Potency entry with CAOV3, in the assay with CASKI, with Es-2, in the assay on HeLa, in the assay with Hek293T and in the assay on OV90 was “inactive” throughout. Moreover, the Potency entry in the assay with PA-1 is “inactive”.

With `CN[C@H](CC(C)C)C(=O)N[C@H]1C(=O)N[C@@H](CC(N)=O)C(=O)N[C@H]2C(=O)N[C@H]3C(=O)N[C@H](C(=O)N[C@H](C(=O)O)c4cc(O)cc(O)c4-c4cc3ccc4O)[C@H](O[C@H]3C[C@](C)(N)[C@@H](O)[C@H](C)O3)c3ccc(c(Cl)c3)Oc3cc2cc(c3O[C@@H]2O[C@H](CO)[C@@H](O)[C@H](O)[C@H]2O[C@H]2C[C@](C)(NCc3ccc(-c4ccc(Cl)cc4)cc3)[C@@H](O)[C@H](C)O2)Oc2ccc(cc2Cl)[C@H]1O`, the Potency entry in the assay on C33A, in the assay on CAOV3, with CASKI, in the assay with Es-2, in the assay on HeLa and in the assay with Hek293T was “inactive” each time. Moreover, the Potency result with JEG-3, in the assay with PA-1, with SKOV3, in the assay on Tov-21-G and in the assay on Tov112D was “inactive” each time.

With `C[C@H]1Oc2cc(cnc2N)-c2c(nn(C)c2C#N)CN(C)C(=O)c2ccc(F)cc21`, the Potency result in the assay on C33A, with CAOV3, in the assay with CASKI, with Es-2, in the assay on HeLa and with Hek293T was “inactive” each time. In addition, the Potency entry in the assay on JEG-3 and in the assay with Tov112D was “inactive” in each case. In addition, the values for the activity change, negative = inhibition in assay [1] (HiBiT) and in assay [1] (Viability) were -24.3% and -27.7%, respectively.

`CCN(CC)Cc1ccc(C(=O)N(CCc2ccccc2OC)[C@@H]2CCNC2)cc1`: the Potency result in the assay with C33A, with CAOV3, in the assay with CASKI, in the assay with Es-2, in the assay with HeLa and in the assay on Hek293T was “inactive” each time. Besides, the Potency result with JEG-3, in the assay with PA-1, in the assay with SKOV3, with Tov-21-G and with Tov112D was “inactive” throughout.

In the case of `C=C[C@@]12COC(=O)C(=C)C1[C@@H](O)[C@H](C(=C)C(=O)OC)[C@@H](OC(=O)C(=C)CO)C2` (stereo partly specified), the Potency entry in the assay on C33A, in the assay on CAOV3, in the assay on CASKI, with Es-2, in the assay on HeLa and in the assay on Hek293T was “inactive” each time. In addition, the Potency result with JEG-3, in the assay with OV90, with Tov-21-G and in the assay on Tov112D was “inactive” each time.

Consider `CC(C)CNCc1ccc(-c2ccccc2S(=O)(=O)N2CCCC2)cc1`, for which the Potency result in the assay on C33A, with CAOV3, with CASKI, in the assay with Es-2, with HeLa and in the assay with Hek293T was “inactive” throughout. Also, the Potency entry in the assay with JEG-3, with PA-1, in the assay on SKOV3, in the assay with Tov-21-G and in the assay on Tov112D was “inactive” in each case.

For the compound `OCC1OC(Oc2cc(O)cc(/C=C/c3ccc(O)cc3)c2)C(O)C(O)C1O` (stereo unspecified), the Potency entry in the assay on C33A, with CAOV3, in the assay on CASKI, with Es-2, with HeLa and in the assay on Hek293T was “inactive” throughout. In addition, the Potency result in the assay on JEG-3, with OV90, with SKOV3 and with Tov112D was “inactive” throughout.

On to `CCCCc1nc2cc(/C=C/C(=O)NO)ccc2n1CCN(CC)CC`, for which the Potency in the assay on C33A is 5.01 µM (active); in the assay with CAOV3, 8.91 µM (active); with CASKI, 5.62 µM (active); in the assay on Es-2, 3.16 µM (active); in the assay with HeLa it was 2.51 µM (active); in the assay with Hek293T, 3.16 µM (active). Also, the Potency in the assay with JEG-3 was 3.16 µM (active); with PA-1, 0.631 µM (active); in the assay on SKOV3, 3.98 µM (active); in the assay with Tov-21-G, 7.94 µM (active); in the assay on Tov112D, 3.16 µM (active); in assay [1] (HiBiT), 1.11 µM (active). Besides, in [1] (Viability), the activity change, negative = inhibition was 3.05%.

With `O=C(C(c1ccccc1)c1ccccc1)N1CCN(CC(O)COc2cccc3ncccc23)CC1` (stereo unspecified), the Potency result in the assay on C33A, in the assay on CAOV3, in the assay on CASKI, with Es-2, in the assay on HeLa and in the assay with Hek293T was “inactive” each time. For the same compound, the Potency entry with JEG-3, with PA-1, in the assay with SKOV3, in the assay with Tov-21-G and in the assay with Tov112D was “inactive” throughout.

Regarding `N#Cc1ccc(C(=O)N2CCC3(CC2)N=C(N)c2c(F)ccc(F)c2N3)cn1`, the Potency entry in the assay on C33A, in the assay on CAOV3, with CASKI, with Es-2, with HeLa and in the assay with Hek293T was “inactive” each time. Further, the Potency entry in the assay on JEG-3, in the assay on OV90, with Tov-21-G and in the assay with Tov112D was “inactive” throughout.

Turning to `CC(Cc1cc2c(c(C(N)=O)c1)N(CCCO)CC2)NCCOc1ccccc1OCC(F)(F)F` (stereo unspecified), the Potency result with C33A, in the assay with CAOV3, in the assay on CASKI, in the assay with Es-2, with HeLa and in the assay with Hek293T was “inactive” each time. Further, the Potency result in the assay with OV90, with PA-1, in the assay with SKOV3, in the assay with Tov-21-G and with Tov112D was “inactive” in each case.

For `C=C1C(=O)O[C@@H]2C/C(C)=C\C(=O)/C=C(\C)[C@@H](OC(=O)/C(C)=C\C)[C@H](O)[C@@H]12`, the Potency in the assay on C33A is 10 µM (active); in the assay with CAOV3, 7.94 µM (active); with Es-2, 4.47 µM (active); in the assay on Hek293T it was 7.94 µM (active); in the assay on JEG-3, 7.08 µM (active); in the assay with PA-1 it was 2.82 µM (active). Besides, the Potency in the assay with SKOV3 is 11.2 µM (active); in the assay on Tov-21-G, 7.94 µM (active); in the assay with Tov112D, 11.2 µM (active). In addition, the Potency result with CASKI was “inactive”.

With `Cc1cc2c(F)c(Oc3ncnn4cc(OCC(C)O)c(C)c34)ccc2[nH]1` (stereo unspecified), the Potency result in the assay on C33A, in the assay on CAOV3, in the assay with CASKI, with Es-2, in the assay on OV90 and in the assay on SKOV3 was “inactive” in each case. For the same compound, the Potency result in the assay on Tov-21-G and in the assay with Tov112D was “inactive” each time.

Take `CC1(C)CC[C@]2(C(=O)O[C@@H]3O[C@H](CO)[C@@H](O)[C@H](O)[C@H]3O)CC[C@]3(C)C(=CCC4[C@@]5(C)C[C@@H](O)[C@H](O)[C@@](C)(CO)C5CC[C@]43C)C2[C@@H]1O` (stereo partly specified): the Potency entry with C33A, in the assay with CAOV3, in the assay on CASKI, in the assay on HeLa, in the assay on Hek293T and in the assay on JEG-3 was “inactive” throughout. The Potency entry in the assay on OV90, in the assay on PA-1, in the assay on SKOV3, with Tov-21-G and with Tov112D was “inactive” each time.

Regarding `CC1=C(CCC(C)CC(=O)O)[C@@]2(C)CCCC(C)(C)C2CC1=O` (stereo partly specified), the Potency result in the assay on C33A, in the assay on CAOV3, in the assay with CASKI, in the assay on Es-2, with HeLa and with JEG-3 was “inactive” each time. Besides, the Potency entry in the assay on OV90, with PA-1, with SKOV3, in the assay on Tov-21-G and with Tov112D was “inactive” in each case.

For `CNC(=O)c1ccccc1Nc1cc(Nc2ccc(N3CCOCC3)cc2OC)ncc1C(F)(F)F`, the Potency entry with C33A, with CAOV3, with CASKI, in the assay on Es-2, with Hek293T and in the assay on JEG-3 was “inactive” in each case. The Potency result in the assay on OV90, in the assay with SKOV3 and in the assay with Tov112D was “inactive” in each case. Moreover, the Potency in the assay on PA-1 is 15.8 µM (active).
